SMILES strings stand for the structures. Records with an inconclusive call do not appear. Active and inactive are the calls of the source. Unless noted, the call rests on the fitted dose curve; in most records, active means well fitted curve in the direction sought with a large enough effect in the repeat runs; inconclusive means weak or mixed curves; inactive means flat fitted curve, though single readings scatter. Non-standard residues stand in square brackets, D forms with d. Residues, ends and D or L forms follow the SMILES beside them. pGlu = O=C1CC[C@@H](C(=O)O)N1; Thz = O=C(O)[C@@H]1CSCN1

Test [1] can be described thus: qHTS assay to test for compound auto fluorescence at 535 nm (green) in HEK293 cells (AID 720680). A general note: In qHTS, concentration-response curves come from the screen itself.
Test [2] is described as follows: qHTS assay to test for compound auto fluorescence at 460 nm (blue) in HEK293 cell free culture (AID 720681). An outline of the steps: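 Compounds were added to cell-free DMEM with 10% FBS and fluorescence read directly. The blue channel used 405 nm excitation and 460 nm emission, with triamterene as the reference fluorophore.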
A short description of test [3]: qHTS assay to test for compound auto fluorescence at 535 nm (green) in HEK293 cell free culture (AID 720682). The essentials:
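Cell-free medium (DMEM, 10% FBS) receives compound or DMSO by pintool. Plate read directly at Ex 485/Em 535 nm. Signal converted to fluorescein equivalency.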

Test [4] is described as follows: qHTS assay to test for compound auto fluorescence at 590 nm (red) in HEK293 cell free culture (AID 720683). An outline of the steps: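 Cell-free wells of DMEM with 10% FBS received compound, and intrinsic fluorescence was read at excitation/emission 540/590 nm. Values expressed as equivalence to Rose Bengal sodium.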
The nature of test [5]: qHTS assay to test for compound auto fluorescence at 590 nm (red) in HepG2 cell free culture (AID 720684). The essentials: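 Auto fluorescence equivalency versus Rose Bengal sodium, red channel Ex/Em 540/590 nm; compounds in cell-free MEM/10% FBS; DMSO vehicle control.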
The nature of test [6]: qHTS assay to test for compound auto fluorescence at 460 nm (blue) in HepG2 cell free culture (AID 720685). The essentials: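 Cell-free plates of MEM plus 10% FBS received 23 nL compound or DMSO vehicle; blue-channel (405/460 nm) intensity scored against triamterene as reference fluorophore.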
Test [7] in a line: qHTS assay to test for compound auto fluorescence at 535 nm (green) in HepG2 cell free culture (AID 720686).
Test [8] is described as follows: qHTS assay to test for compound auto fluorescence at 460 nm (blue) in HepG2 cells (AID 720687). An outline of the steps: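 HepG2 cells in MEM with 10% FBS, attached overnight at 37 C, were exposed to compound or DMSO for 1 hr at 37 C, 5% CO2. Blue fluorescence was read at 405/460 nm, with triamterene as reference fluorophore.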
The target in test [9] is Glucocorticoid receptor (Homo sapiens) (UniProt P04150). In words: qHTS assay to identify small molecule agonists of the glucocorticoid receptor (GR) signaling pathway (AID 720691; active means well fitted activation curve with a large enough effect in the signal ratio in the repeat runs, not every such curve was filed as active; the % refers to the signal ratio). The settings on record: GR-bla HeLa, beta-lactamase reporter ratio, 18 h; activation: at 62.4 µM (top of the series). The essentials: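 HeLa GR-bla reporter line; cells pre-incubated 4 h, compound in DMSO 18 h at 37 C; LiveBLAzer B/G FRET substrate 2 h RT; fluorescence intensity read-out.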
Sequence of Glucocorticoid receptor (Homo sapiens) (P04150 whole entry, looked up): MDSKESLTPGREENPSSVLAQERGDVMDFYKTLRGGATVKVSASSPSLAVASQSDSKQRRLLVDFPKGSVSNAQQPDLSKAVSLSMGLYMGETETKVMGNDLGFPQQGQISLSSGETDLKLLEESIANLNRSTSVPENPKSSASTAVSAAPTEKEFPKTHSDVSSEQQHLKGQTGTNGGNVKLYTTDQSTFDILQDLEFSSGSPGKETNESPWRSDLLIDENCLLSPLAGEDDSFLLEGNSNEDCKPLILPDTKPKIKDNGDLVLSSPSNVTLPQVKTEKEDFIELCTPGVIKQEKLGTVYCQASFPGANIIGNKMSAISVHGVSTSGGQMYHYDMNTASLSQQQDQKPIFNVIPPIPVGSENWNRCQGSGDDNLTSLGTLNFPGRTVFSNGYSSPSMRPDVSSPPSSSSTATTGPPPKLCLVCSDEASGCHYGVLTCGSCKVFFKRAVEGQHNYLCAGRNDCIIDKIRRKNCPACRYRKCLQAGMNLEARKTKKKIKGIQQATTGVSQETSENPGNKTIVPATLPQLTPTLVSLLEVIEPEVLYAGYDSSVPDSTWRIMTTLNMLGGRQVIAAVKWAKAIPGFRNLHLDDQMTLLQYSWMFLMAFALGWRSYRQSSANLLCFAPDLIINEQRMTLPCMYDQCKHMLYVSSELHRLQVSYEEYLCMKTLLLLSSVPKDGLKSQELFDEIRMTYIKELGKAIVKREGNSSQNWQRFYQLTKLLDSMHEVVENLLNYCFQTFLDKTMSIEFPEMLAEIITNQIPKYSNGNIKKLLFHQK

For test [10] the target is unchanged. In words: qHTS assay to identify small molecule antagonists of the glucocorticoid receptor (GR) signaling pathway (AID 720692; active means well fitted inhibition curve with a large enough effect in the signal ratio in the repeat runs, not every such curve was filed as active; the % refers to the signal ratio; further: potency means the concentration at half of the fitted maximal effect). An outline of the steps: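 Read-out: beta-lactamase FRET substrate fluorescence, 2 h at room temperature, in HeLa cells stably carrying a GRE-driven bla reporter. Compounds were co-incubated with 5 nM dexamethasone agonist (final) for 18 h at 37 C.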

For the compound `CO[C@@H]1[C@@H](O[C@@H]2O[C@H](C)[C@@H](O[C@H]3C[C@@](C)(O)[C@@H](O)[C@H](C)O3)[C@H](N(C)C)[C@H]2O)[C@@H](CC=O)C[C@@H](C)[C@@H](O[C@@H]2CC[C@H](N(C)C)[C@@H](C)O2)/C=C/C=C/C[C@@H](C)OC(=O)C[C@H]1O`, the Potency entry in test [1], in test [2], in test [3], in [4], in test [5] and in [7] was “inactive” in each case. Moreover, the Potency result in test [9] and in test [10] was “inactive” throughout. Besides, the call in test [6] and in [8] was inactive.

With `FCOC(C(F)(F)F)C(F)(F)F`, the Potency entry in test [1], in [2], in [3], in test [4], in [5] and in test [7] was “inactive” in each case. In addition, the Potency entry in test [9] and in test [10] was “inactive” in each case. Moreover, the compound was classed as inactive in test [6] and in test [8].

As for `C/C1=C2N=C(/C=C3N=C(/C(C)=C4\[N-]C(C(CC(N)=O)C4(C)CCC(=O)NCC(C)OP(=O)([O-])OC4C(CO)OC(n5cnc6cc(C)c(C)cc65)C4O)C4(C)N=C1C(CCC(N)=O)C4(C)CC(N)=O)C(CCC(N)=O)C\3(C)C)C(CCC(N)=O)C/2(C)CC(N)=O.[CH3-].[Co+3]` (stereo not given), the Potency entry in test [1], in [2], in test [3], in test [4], in test [5] and in [7] was “inactive” in each case. Also, the Potency entry in test [9] and in test [10] was “inactive” throughout. Moreover, the result in test [6] and in [8] was inactive.

For `CC1(C)S[C@@H]2[C@H](NC(=O)Cc3ccccc3)C(=O)N2[C@H]1C(=O)O`, the Potency entry in [1], in test [2], in [3], in test [4], in test [5] and in [7] was “inactive” each time. Also, the Potency result in test [9] and in [10] was “inactive” throughout. In addition, the outcome in test [6] and in test [8] was inactive.

As for `C[C@@H](O)[C@H]1C(=O)N2C(C(=O)[O-])=C(SC3Cn4cnc[n+]4C3)[C@H](C)[C@H]12` (stereo not given in full), the Potency result in test [1], in [2], in test [3], in [4], in [5] and in test [7] was “inactive” throughout. Also, the Potency result in test [9] and in test [10] was “inactive” in each case. In addition, the compound was classed as inactive in test [6] and in [8].

For the compound `Cc1cccc(C)c1N(CCCc1cccnc1)C(=O)C(C)N` (stereo not given), the Potency entry in test [1], in test [2], in test [3], in [4], in test [5] and in test [7] was “inactive” throughout. The Potency result in test [9] and in test [10] was “inactive” each time. Further, the outcome in test [6] and in [8] was inactive.

With `NC(=O)OC[C@@H]1[C@H](NC(=O)/C(=N\OCC(=O)O)c2csc(N)n2)C(=O)N1S(=O)(=O)O`, the Potency entry in [1], in test [2], in test [3], in test [4], in test [5] and in [7] was “inactive” in each case. In addition, the Potency result in [9] and in test [10] was “inactive” each time. Further, the outcome in test [6] and in test [8] was inactive.

With `O=C1CC[C@@H](C(=O)N2CSC[C@H]2C(=O)O)N1` ([pGlu]-[Thz]-OH), the Potency result in [1], in [2], in test [3], in [4], in test [5] and in [7] was “inactive” each time. In addition, the Potency result in test [9] and in [10] was “inactive” each time. In addition, the compound was classed as inactive in test [6] and in test [8].

As to `Cc1cccc(C)c1Nc1ncccc1C(=O)O`, the Potency result in test [1], in test [2], in test [3], in [4], in test [5] and in test [7] was “inactive” throughout. Further, the Potency entry in test [9] and in [10] was “inactive” in each case. The call in test [6] and in test [8] was inactive.

Consider `CCCCCCCCCCCCCCCC(=O)O[C@@H]1CC(C)=C(/C=C/C(C)=C/C=C/C(C)=C/C=C/C=C(C)/C=C/C=C(C)/C=C/C2=C(C)C[C@@H](OC(=O)CCCCCCCCCCCCCCC)CC2(C)C)C(C)(C)C1`, for which the Potency result in test [1], in [2], in test [3], in [4], in test [5] and in [7] was “inactive” in each case. In addition, in test [9], the Potency entry was “inactive”. In addition, the call in test [6] and in test [8] was inactive. Besides, in test [10], the Potency is 12 µM (active).

For `COC(=O)CC[C@H](N)C(=O)O`, the Potency result in test [1], in test [2], in test [3], in test [4], in test [5] and in test [7] was “inactive” each time. The Potency result in [9] and in [10] was “inactive” in each case. In addition, the call in test [6] and in test [8] was inactive.

In the case of `N#Cc1ccc2c(c1)N(CCCN1CCC(O)CC1)c1ccccc1S2`, the Potency result in test [1], in test [2], in test [3], in [4], in test [5] and in test [7] was “inactive” throughout. For the same compound, the Potency entry in [9] and in test [10] was “inactive” each time. Also, the result in test [6] and in test [8] was inactive.

Consider `CCN1C(=O)NC(c2ccccc2)C1=O` (stereo not given), for which the Potency entry in test [1], in [2], in [3], in [4], in test [5] and in test [7] was “inactive” throughout. Besides, the Potency entry in [9] and in test [10] was “inactive” each time. Moreover, the outcome in test [6] and in [8] was inactive.

As for `NC(=O)OCC(O)COc1ccc(Cl)cc1` (stereo not given), the Potency result in test [1], in test [2], in test [3], in [4], in test [5] and in [7] was “inactive” throughout. Besides, the Potency entry in test [9] and in [10] was “inactive” in each case. The call in test [6] and in test [8] was inactive.

With `CCCC(CCC)C(N)=O`, the Potency result in test [1], in [2], in [3], in [4], in [5] and in test [7] was “inactive” throughout. Also, the Potency entry in test [9] and in test [10] was “inactive” throughout. The call in test [6] and in test [8] was inactive.

As to `CC1CS(=O)(=O)CCN1/N=C/c1ccc([N+](=O)[O-])o1` (stereo not given), the Potency result in [1], in [2], in test [3], in [4], in [5] and in test [7] was “inactive” in each case. Moreover, the Potency result in [9] and in test [10] was “inactive” each time. Moreover, the result in test [6] and in [8] was inactive.

Take `CN[C@@H]1[C@@H](O)[C@@H](O[C@@H]2[C@@H](O)[C@H](OC3OC(CN)=CCC3N)[C@@H](N)C[C@H]2N)OC[C@]1(C)O` (stereo not given in full): the Potency result in test [1], in [2], in test [3], in [4], in [5] and in test [7] was “inactive” throughout. The Potency entry in test [9] and in test [10] was “inactive” each time. In addition, the compound was called inactive in [6] and in test [8].

For the compound `CC[N+](C)(C)Cc1ccccc1Br`, the Potency entry in test [1], in test [2], in test [3], in [4], in test [5] and in [7] was “inactive” throughout. The Potency entry in test [9] and in test [10] was “inactive” in each case. The compound was called inactive in test [6] and in [8].

Regarding `O=C(O)C1=C(CSc2nnnn2CS(=O)(=O)O)CS[C@@H]2[C@H](NC(=O)[C@H](O)c3ccccc3)C(=O)N12`, the Potency result in [1], in test [2], in [3], in test [4], in [5] and in [7] was “inactive” each time. Further, the Potency result in [9] and in test [10] was “inactive” in each case. Also, the outcome in test [6] and in test [8] was inactive.

`Cc1ncc(COP(=O)(O)O)c(CN)c1O`: the Potency result in test [1], in [2], in test [3], in [4], in test [5] and in [7] was “inactive” in each case. Besides, the Potency result in [9] and in test [10] was “inactive” in each case. Also, the call in test [6] and in test [8] was inactive.

Consider `CC(=O)N[C@@H]([C@@H](O)[C@H](O)[C@H](O)CO)[C@@H](O)CC(=O)C(=O)O`, for which the Potency entry in test [1], in test [2], in test [3], in [4], in test [5] and in test [7] was “inactive” throughout. Further, the Potency result in [9] and in [10] was “inactive” throughout. For the same compound, the result in test [6] and in test [8] was inactive.
